Experimental findings from PubChem BioAssay (Tox21) are described below.

Values without a mark were called inactive. Results filed as inconclusive are left out. Calls of active or inactive are those of the source. Unless noted, calls follow the shape of the dose curve; as a rule, active = well fitted curve in the direction sought with a large enough effect in the repeat runs; inconclusive = weak or mixed curves; inactive = no such curve, though single readings can be large; an effect the other way counts as inactive or inconclusive.

In assay [1] the target is Estrogen receptor beta (Homo sapiens) (UniProt Q92731). Description: qHTS assay to identify small molecule agonists of the estrogen receptor beta (ER-beta) signaling pathway (AID 1259377; active = well fitted activation curve with a large enough effect in the signal ratio in the repeat runs, not every such curve was filed as active; the % refers to the signal ratio). Summed up: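 Read-out: beta-lactamase FRET fluorescence. Cell line: ER-beta-UAS-bla HEK293T in 2% charcoal-stripped FBS. Exposure: 16 hr at 37C. Substrate step: 2 h at room temperature.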
Chain of Estrogen receptor beta (Homo sapiens) (Q92731 whole entry, looked up): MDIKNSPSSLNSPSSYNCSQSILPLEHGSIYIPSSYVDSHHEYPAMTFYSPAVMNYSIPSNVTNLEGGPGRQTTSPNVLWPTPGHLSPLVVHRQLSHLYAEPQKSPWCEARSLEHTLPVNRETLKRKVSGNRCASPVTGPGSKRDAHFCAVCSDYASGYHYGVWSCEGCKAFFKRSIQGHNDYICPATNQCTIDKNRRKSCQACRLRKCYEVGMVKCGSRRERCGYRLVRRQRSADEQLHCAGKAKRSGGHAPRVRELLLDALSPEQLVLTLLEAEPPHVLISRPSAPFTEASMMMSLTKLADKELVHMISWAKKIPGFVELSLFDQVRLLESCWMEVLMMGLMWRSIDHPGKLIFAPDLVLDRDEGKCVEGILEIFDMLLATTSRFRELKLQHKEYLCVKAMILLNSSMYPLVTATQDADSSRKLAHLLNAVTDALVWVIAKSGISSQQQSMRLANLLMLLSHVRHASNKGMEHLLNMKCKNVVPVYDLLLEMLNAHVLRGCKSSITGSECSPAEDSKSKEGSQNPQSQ
For orientation: In qHTS, concentration-response curves come from the screen itself.

For assay [2] the target is unchanged. Description: qHTS assay to identify small molecule antagonists of the estrogen receptor beta (ER-beta) signaling pathway (AID 1259378; active = well fitted inhibition curve with a large enough effect in the signal ratio in the repeat runs, not every such curve was filed as active; the % refers to the signal ratio). Summed up: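 ER-beta-UAS-bla HEK293T (GripTite) cells in 2% charcoal-stripped FBS medium were preincubated 6 hr at 37C, dosed with compound, then stimulated with 1 nM E2 (final) for 16 hr; beta-lactamase reporter read by B/G FRET fluorescence after 2 hr substrate loading.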

Assay [3] can be described thus: qHTS assay to identify small molecule agonists of the estrogen receptor beta (ER-beta) signaling pathway - cell viability counter screen (AID 1259380). Also: nearly all actives have a fitted effect of over 30% in size. In a few lines: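 Same-well viability counter screen. Cells: ER-beta-UAS-bla HEK293T, plated 6 hr before compound, in 2% charcoal-stripped FBS. Compound exposure 16 hr, 37C; viability by CellTiter-Glo luminescence after 30 min at room temperature.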

The target of assay [4] is Androgen receptor (Homo sapiens) (UniProt P10275). The assay can be described thus: qHTS assay to identify small molecule agonists of the androgen receptor (AR) signaling pathway in the presence of an antagonist (AID 1259381; calls by dose curve; also: nearly all actives have a fitted effect of over 15% in size). Summed up: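 Cells are MDA-kb2 (human breast carcinoma, MMTV-luc, AR/GR responsive). Nilutamide is present at 3.0uM final throughout; compounds are added at 15 concentrations and incubated 16hr at 37C before ONE-Glo luminescence detection.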
Chain of Androgen receptor (Homo sapiens) (P10275 whole entry, looked up): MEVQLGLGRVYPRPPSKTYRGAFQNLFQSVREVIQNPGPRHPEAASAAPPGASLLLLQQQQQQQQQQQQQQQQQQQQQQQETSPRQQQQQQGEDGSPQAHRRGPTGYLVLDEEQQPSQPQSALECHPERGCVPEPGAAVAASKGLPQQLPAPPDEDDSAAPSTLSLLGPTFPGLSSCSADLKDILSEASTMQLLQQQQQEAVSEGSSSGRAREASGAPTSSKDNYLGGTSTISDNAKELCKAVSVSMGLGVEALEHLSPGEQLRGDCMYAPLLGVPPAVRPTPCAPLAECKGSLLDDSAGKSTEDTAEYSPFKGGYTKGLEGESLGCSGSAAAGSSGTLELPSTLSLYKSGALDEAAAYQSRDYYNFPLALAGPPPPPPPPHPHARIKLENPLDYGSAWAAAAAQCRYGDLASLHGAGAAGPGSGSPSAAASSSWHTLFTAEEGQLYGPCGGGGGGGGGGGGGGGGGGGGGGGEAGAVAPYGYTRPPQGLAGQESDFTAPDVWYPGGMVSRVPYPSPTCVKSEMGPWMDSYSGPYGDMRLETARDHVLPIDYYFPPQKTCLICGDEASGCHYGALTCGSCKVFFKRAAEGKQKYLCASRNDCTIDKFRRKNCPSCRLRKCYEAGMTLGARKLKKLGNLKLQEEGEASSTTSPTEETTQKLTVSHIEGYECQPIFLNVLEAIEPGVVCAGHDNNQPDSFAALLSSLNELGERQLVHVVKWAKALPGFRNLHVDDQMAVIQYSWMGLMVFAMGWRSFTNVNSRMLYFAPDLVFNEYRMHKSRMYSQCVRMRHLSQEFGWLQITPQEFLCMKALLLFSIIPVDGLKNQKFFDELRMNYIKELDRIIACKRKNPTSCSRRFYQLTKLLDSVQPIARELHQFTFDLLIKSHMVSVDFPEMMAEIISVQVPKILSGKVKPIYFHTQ

Assay [5] can be described thus: qHTS assay to identify small molecule antagonists of the estrogen receptor beta (ER-beta) signaling pathway - cell viability counter screen (AID 1259382). Also: series mostly up to about 92 µM; nearly all actives have a fitted effect of over 55% in size. In a few lines:
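Following a 6 hr plating period, HEK293T cells carrying a UAS-driven beta-lactamase reporter under ER-beta control received compounds and 1nM E2 (final). After 16 hr at 37C and 2 hr substrate loading, CellTiter-Glo luminescence indicated viability.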

Assay [6] deals with Estrogen receptor (Homo sapiens) (UniProt P03372). The assay can be described thus: qHTS assay to identify small molecule agonists of the estrogen receptor alpha (ER-alpha) signaling pathway in the presence of an antagonist (AID 1259383; calls by dose curve; also: top concentration of the series differs between compounds; nearly all actives have a fitted effect of over 15% in size). Summed up:
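Cells are hormone-deprived for 5 days (charcoal-stripped FBS, no phenol red), plated for 24hr, spiked with 10.0nM ICI-182,780, then dosed at 15 concentrations. After 22hr at 37C, ONE-Glo luminescence reports ERE-luciferase activity.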

Assay [7] is described as follows: qHTS assay to identify small molecule agonists of the estrogen receptor alpha (ER-alpha) signaling pathway in the presence of an antagonist - cell viability counter screen (AID 1259386).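 Also: series mostly up to about 92 µM; cells exposed to compounds for 22 h at 37 °C before the viability read; nearly all actives have a fitted effect of over 30% in size.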 Summed up:
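Cells are starved of estrogens for 5 days in charcoal-stripped serum, seeded for 24hr and co-treated with ICI-182,780 (10.0nM final) and test compounds. After 22hr at 37C, viability is read as CellTiter-Fluor fluorescence.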

Assay [8] in a line: qHTS assay to identify small molecule antagonists of the TGF-beta/Smad signaling pathway - cell viability counter screen (AID 1346824). Also: nearly all actives have a fitted effect of over 50% in size. In a few lines:
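SBE-bla HEK 293T cells were plated overnight at 37 C, then given compounds in DMSO plus TGF-beta1 (added as 0.25 ng/mL solution) for 5 hr. After the bla read, CellTiter-Glo was added to the same wells and luminescence read after 30 min at room temperature.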

Assay [9] is described as follows: qHTS assay to identify small molecule agonists of the TGF-beta/Smad signaling pathway - cell viability counter screen (AID 1346829). Also: top concentration of the series differs between compounds; nearly all actives have a fitted effect of over 45% in size. In a few lines:
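Luminescence from CellTiter-Glo, read after a 30 min room-temperature incubation, gives cell viability of SBE-bla HEK 293T cells treated 5 hr with compounds at 37 C.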

Assay [10] in a line: qHTS assay to identify small molecule agonists of the TGF-beta/Smad signaling pathway (AID 1346859; active = well fitted activation curve with a large enough effect in the signal ratio in the repeat runs, not every such curve was filed as active; the % refers to the signal ratio; also: series mostly up to about 77 µM). Summed up: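 Each well held 4,000 SBE-bla HEK 293T cells incubated overnight before compound addition; 5 hr later the cleavable FRET substrate went on for 2 hr at room temperature, and fluorescence was read at two emissions.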
The target of assay [11] is Thyrotropin-releasing hormone receptor (Homo sapiens) (UniProt P34981). Description: qHTS assay to identify small molecule antagonists of the thyrotropin-releasing hormone receptor (TRHR) signaling pathway (AID 1346877; active = well fitted inhibition curve with a large enough effect in the repeat runs, not every such curve was filed as active; also: series mostly up to about 51 µM). Summed up:
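Cells (TRHR-HEK293) are plated and kept 18 h at 37 °C/5% CO2. A calcium-sensitive dye is added for 2 h, compound follows for 5 min at room temperature, and TRH is then given at 1 nM final.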

The target is the same in assay [12]. The assay can be described thus: qHTS assay to identify small molecule agonists of the thyrotropin-releasing hormone receptor (TRHR) signaling pathway (AID 1346891; calls by dose curve; also: series mostly up to about 58 µM). In a few lines:
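Screening of agonists relied on calcium signalling in HEK293 cells expressing human TRHR: dye loading 2 h at 37 °C preceded compound addition and a 3-min fluorescence time course.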

The nature of assay [13]: qHTS assay to identify small molecule agonists of the androgen receptor (AR) signaling pathway in the presence of an antagonist - cell viability counter screen (AID 1259379).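 Also: MDA-kb2 human breast cancer cells carrying an MMTV luciferase reporter; series mostly up to about 92 µM; nearly all actives have a fitted effect of over 25% in size.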 In a few lines: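 Fluorescence from CellTiter-Fluor, added after 15 hr and read 1 hr later, gave cell viability. Cells were MDA-kb2 exposed to compounds (15 concentrations) in the presence of 3.0uM nilutamide at 37C, 0% CO2.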

Assay [14] deals with Progesterone receptor (Homo sapiens) (UniProt P06401). Description: qHTS assay to identify small molecule agonists of the progesterone receptor (PR) signaling pathway (AID 1346784; calls by dose curve; also: nearly all actives have a fitted effect of over 30% in size). Summed up:
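Compounds were tested for PR agonism in HEK 293T cells bearing a beta-lactamase gene under UAS control. Treatment lasted 16 hr at 37C; signal came from fluorescence of a FRET substrate.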

Assay [15] can be described thus: qHTS assay to identify small molecule antagonists of the progesterone receptor (PR) signaling pathway - cell viability counter screen (AID 1346798). Also: series mostly up to about 92 µM; nearly all actives have a fitted effect of over 50% in size. In a few lines:
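Following a 4 hr attachment, PR-UAS-bla HEK293T cells in charcoal-stripped FBS medium were exposed to compounds with R5020 for 16 hr; CellTiter-Glo was added and luminescence read after 30 min at room temperature.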

Assay [16] can be described thus: qHTS assay to identify small molecule agonists of the progesterone receptor (PR) signaling pathway - cell viability counter screen (AID 1346799; calls by dose curve; also: nearly all actives have a fitted effect of over 45% in size). In a few lines:
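Here, 3,000 PR-UAS-bla HEK293T cells per well were treated with compounds for 16 hr after a 6 hr preincubation at 37C and 5% CO2; cell viability is the CellTiter-Glo luminescence signal.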

Assay [17] in a line: qHTS assay to identify small molecule agonists or antagonists of the thyroid stimulating hormone receptor (TSHR) signaling pathway - wild type cell line counter screen (AID 1259384; calls by dose curve). Summed up: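 Wild-type HEK293 cells were plated 18 h at 37 C/5% CO2, pin-dosed with compound plus Ro20-1724 medium, held 30 min at room temperature, then given cAMP-d2 and anti-cAMP-cryptate; fluorescence was read after 1 h. Fifteen concentrations, triplicate.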

Assay [18] addresses Progesterone receptor (Homo sapiens) (UniProt P06401). The assay can be described thus: qHTS assay to identify small molecule antagonists of the progesterone receptor (PR) signaling pathway (AID 1346795; active = well fitted inhibition curve with a large enough effect in the signal ratio in the repeat runs, not every such curve was filed as active; the % refers to the signal ratio; also: potency is read from the fitted curve at half-maximal effect). Summed up: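 In HEK293T cells bearing the PR-UAS-bla reporter, compound effects on promegestone-driven (1 nM) beta-lactamase expression are assessed after 16 hr using a fluorescent FRET substrate incubated 2 hr at room temperature.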

For assay [19], the target named is Thyrotropin receptor (Homo sapiens) (UniProt P16473). Description: qHTS assay to identify small molecule antagonists of the thyroid stimulating hormone receptor (TSHR) signaling pathway (AID 1259385; calls by dose curve; also: nearly all actives have a fitted effect of over 20% in size). In a few lines: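 TSHR-HEK293 cells were plated and held 18 h at 37C/5% CO2, then given compound plus Ro20-1724 and stimulated with TSH at 1.5 ng/mL final. After 30 min at room temperature, cAMP was detected with cAMP-d2/anti-cAMP-cryptate (1 h) by fluorescence.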
Chain of Thyrotropin receptor (Homo sapiens) (P16473 whole entry, looked up): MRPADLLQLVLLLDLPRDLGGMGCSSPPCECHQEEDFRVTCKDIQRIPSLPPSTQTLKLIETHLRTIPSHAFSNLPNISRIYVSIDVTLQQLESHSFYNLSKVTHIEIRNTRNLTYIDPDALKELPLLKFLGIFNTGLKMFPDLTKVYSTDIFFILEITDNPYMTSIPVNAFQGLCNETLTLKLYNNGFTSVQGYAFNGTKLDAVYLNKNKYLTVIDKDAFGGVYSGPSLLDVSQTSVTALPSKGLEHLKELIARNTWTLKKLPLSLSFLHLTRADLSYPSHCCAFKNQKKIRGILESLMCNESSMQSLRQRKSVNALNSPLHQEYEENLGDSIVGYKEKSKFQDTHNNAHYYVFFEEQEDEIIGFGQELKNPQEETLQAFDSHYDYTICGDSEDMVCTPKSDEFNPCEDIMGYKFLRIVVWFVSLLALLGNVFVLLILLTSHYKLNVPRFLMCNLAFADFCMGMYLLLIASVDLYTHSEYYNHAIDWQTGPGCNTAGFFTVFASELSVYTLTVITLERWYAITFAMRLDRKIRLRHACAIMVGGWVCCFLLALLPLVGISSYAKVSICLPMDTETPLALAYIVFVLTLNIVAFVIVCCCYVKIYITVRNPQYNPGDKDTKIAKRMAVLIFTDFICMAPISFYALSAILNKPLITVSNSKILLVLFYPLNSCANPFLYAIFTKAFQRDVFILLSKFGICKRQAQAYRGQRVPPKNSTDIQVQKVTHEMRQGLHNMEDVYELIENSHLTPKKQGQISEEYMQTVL

Chain of Estrogen receptor (Homo sapiens) (P03372 whole entry, looked up): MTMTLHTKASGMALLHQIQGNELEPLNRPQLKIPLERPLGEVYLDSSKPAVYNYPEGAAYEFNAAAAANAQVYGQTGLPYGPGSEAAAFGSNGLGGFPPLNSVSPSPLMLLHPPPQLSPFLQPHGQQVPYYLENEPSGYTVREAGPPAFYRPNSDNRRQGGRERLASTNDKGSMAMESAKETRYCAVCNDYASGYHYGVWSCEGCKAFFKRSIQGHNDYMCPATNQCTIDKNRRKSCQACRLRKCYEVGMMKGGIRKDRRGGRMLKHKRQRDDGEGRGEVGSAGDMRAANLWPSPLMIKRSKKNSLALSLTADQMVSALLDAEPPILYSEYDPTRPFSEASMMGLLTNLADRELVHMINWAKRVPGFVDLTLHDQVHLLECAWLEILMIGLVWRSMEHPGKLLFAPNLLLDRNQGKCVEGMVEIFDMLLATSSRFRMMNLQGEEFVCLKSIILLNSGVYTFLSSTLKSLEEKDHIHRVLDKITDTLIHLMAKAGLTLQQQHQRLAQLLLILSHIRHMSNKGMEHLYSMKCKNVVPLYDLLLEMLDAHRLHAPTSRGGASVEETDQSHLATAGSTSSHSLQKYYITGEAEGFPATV
Chain of Progesterone receptor (Homo sapiens) (P06401 whole entry, looked up): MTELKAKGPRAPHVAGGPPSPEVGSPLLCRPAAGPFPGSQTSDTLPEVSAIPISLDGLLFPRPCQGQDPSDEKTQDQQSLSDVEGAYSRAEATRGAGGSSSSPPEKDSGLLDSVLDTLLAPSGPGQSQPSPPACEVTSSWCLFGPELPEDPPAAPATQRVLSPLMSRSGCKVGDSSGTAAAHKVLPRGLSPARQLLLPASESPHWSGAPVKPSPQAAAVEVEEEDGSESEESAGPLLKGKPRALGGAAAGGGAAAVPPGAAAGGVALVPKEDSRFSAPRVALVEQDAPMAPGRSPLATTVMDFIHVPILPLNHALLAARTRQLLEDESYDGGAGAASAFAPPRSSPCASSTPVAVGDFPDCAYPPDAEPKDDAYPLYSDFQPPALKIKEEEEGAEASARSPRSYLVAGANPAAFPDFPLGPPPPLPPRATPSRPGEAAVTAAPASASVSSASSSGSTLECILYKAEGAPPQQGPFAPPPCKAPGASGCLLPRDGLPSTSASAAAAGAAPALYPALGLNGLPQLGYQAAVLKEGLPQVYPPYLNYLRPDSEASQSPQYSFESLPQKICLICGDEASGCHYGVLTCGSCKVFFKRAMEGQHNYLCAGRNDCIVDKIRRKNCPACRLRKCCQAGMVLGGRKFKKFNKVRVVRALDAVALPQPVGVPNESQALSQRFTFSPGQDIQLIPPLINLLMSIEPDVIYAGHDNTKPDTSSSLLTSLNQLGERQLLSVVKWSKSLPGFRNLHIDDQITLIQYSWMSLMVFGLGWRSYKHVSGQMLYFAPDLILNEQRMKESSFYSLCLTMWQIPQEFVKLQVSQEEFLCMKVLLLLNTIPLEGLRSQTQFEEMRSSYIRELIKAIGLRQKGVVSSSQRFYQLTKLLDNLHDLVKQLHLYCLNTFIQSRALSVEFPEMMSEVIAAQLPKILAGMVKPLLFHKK
Chain of Thyrotropin-releasing hormone receptor (Homo sapiens) (P34981 whole entry, looked up): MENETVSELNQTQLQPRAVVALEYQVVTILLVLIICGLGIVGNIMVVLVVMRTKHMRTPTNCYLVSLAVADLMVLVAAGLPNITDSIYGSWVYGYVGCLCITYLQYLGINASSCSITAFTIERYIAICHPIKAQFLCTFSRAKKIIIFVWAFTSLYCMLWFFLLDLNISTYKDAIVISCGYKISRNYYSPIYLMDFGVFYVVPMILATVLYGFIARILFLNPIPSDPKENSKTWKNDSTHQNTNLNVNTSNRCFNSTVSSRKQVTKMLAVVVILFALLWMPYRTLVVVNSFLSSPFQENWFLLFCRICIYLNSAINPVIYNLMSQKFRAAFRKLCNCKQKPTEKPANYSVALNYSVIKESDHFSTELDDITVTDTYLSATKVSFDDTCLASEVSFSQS

Regarding `CCCCc1ccc2nc(NC(=O)OC)[nH]c2c1`, the result in [1], in assay [5], in assay [8], in [9], in [10] and in assay [11] was inactive. Besides, the Potency result in [2], in [3], in [4], in assay [6], in assay [7] and in assay [12] was “inactive” throughout.
In the case of `O=C1N(c2ccccc2)c2ccccc2C1(Cc1ccncc1)Cc1ccncc1`, the molecule was called inactive in assay [1], in assay [5], in assay [8], in assay [9], in assay [10] and in assay [11]. In addition, the Potency result in assay [2], in assay [13], in assay [3], in [7], in assay [14] and in assay [15] was “inactive” in each case. In addition, the Potency result in assay [16] and in assay [12] was “inactive” each time.
Take `CN1CCN(C2=Nc3ccccc3Oc3ccc(Cl)cc32)CC1`: the result in assay [1], in [5], in assay [17], in assay [8] and in assay [9] was inactive. In addition, the Potency result in assay [2], in [13], in assay [3], in [6], in assay [7] and in [14] was “inactive” throughout. Also, the Potency entry in assay [15] and in assay [16] was “inactive” in each case. The Potency in assay [18] was 26.6 µM (active).
Turning to `CC(CNC1CCCCC1)OC(=O)c1ccccc1` (configuration not stated), the molecule was called inactive in assay [1], in assay [5], in assay [17], in [8], in assay [9] and in assay [10]. Also, the molecule was called inactive in assay [11]. For the same molecule, the Potency result in assay [2], in [13], in assay [6], in [19], in assay [7] and in [18] was “inactive” in each case. Further, the Potency entry in assay [15], in assay [16] and in [12] was “inactive” each time.
As for `CCCCCCn1c(=O)c2c(ncn2C)n(C)c1=O`, the molecule was called inactive in [1], in [5], in assay [17], in [8], in assay [9] and in assay [10]. The Potency entry in [2], in [13], in [3], in assay [4], in [6] and in assay [19] was “inactive” throughout. In addition, the Potency entry in assay [7], in assay [14], in [18], in assay [15] and in assay [16] was “inactive” throughout.
With `Cc1c(C(=O)NCCO)[n+](=O)c2ccccc2n1[O-]`, the outcome in assay [1], in [5], in assay [17], in assay [8], in assay [9] and in assay [10] was inactive. The call in [11] was inactive. Moreover, the Potency entry in assay [2], in assay [13], in [3], in [4], in assay [19] and in assay [7] was “inactive” in each case. For the same molecule, the Potency result in assay [15], in assay [16] and in [12] was “inactive” in each case.
`CCN1CC(CCN2CCOCC2)C(c2ccccc2)(c2ccccc2)C1=O` (configuration not stated): the outcome in [1], in [5], in [17], in [8], in assay [9] and in assay [10] was inactive. Further, the outcome in assay [11] was inactive. Also, the Potency result in [2], in [13], in assay [3], in assay [19], in assay [14] and in assay [15] was “inactive” throughout. The Potency entry in assay [16] and in assay [12] was “inactive” each time.
As for `CC(C)c1ccccc1`, the molecule was classed as inactive in assay [1], in [5], in assay [17], in assay [8], in assay [9] and in assay [10]. Also, the molecule was classed as inactive in assay [11]. For the same molecule, the Potency result in assay [2], in assay [13], in [3], in [4], in [6] and in assay [19] was “inactive” each time. The Potency result in assay [7], in [14] and in assay [12] was “inactive” in each case.
As for `COc1cc(N)c(Cl)cc1C(=O)NC1CCN(Cc2ccccc2)CC1`, the molecule was called inactive in assay [1], in assay [17], in [8], in assay [9], in assay [10] and in assay [11]. The Potency entry in assay [2], in assay [13], in assay [6], in assay [14], in [18] and in assay [12] was “inactive” throughout.
